# KDM5B inh: Primary screen for KDM5B Histone Demethylases FDH-coupled qHTS; KDM5B demethylase, FDH-coupled NADH fluorescence (FDH is formaldehyde dehydrogenase); Potency, µM (titrated, usually from 57.7 µM), most hits filed as inhibitors; actives 2.6% (n = 220,000); Lysine-specific demethylase 5B (Homo sapiens), Q9UGL1; note: potency is the fitted concentration of half-maximal effect; 0% is about no effect; nearly all actives have a fitted effect of over 70% in size
# Target sequence (Q9UGL1 whole entry, looked up): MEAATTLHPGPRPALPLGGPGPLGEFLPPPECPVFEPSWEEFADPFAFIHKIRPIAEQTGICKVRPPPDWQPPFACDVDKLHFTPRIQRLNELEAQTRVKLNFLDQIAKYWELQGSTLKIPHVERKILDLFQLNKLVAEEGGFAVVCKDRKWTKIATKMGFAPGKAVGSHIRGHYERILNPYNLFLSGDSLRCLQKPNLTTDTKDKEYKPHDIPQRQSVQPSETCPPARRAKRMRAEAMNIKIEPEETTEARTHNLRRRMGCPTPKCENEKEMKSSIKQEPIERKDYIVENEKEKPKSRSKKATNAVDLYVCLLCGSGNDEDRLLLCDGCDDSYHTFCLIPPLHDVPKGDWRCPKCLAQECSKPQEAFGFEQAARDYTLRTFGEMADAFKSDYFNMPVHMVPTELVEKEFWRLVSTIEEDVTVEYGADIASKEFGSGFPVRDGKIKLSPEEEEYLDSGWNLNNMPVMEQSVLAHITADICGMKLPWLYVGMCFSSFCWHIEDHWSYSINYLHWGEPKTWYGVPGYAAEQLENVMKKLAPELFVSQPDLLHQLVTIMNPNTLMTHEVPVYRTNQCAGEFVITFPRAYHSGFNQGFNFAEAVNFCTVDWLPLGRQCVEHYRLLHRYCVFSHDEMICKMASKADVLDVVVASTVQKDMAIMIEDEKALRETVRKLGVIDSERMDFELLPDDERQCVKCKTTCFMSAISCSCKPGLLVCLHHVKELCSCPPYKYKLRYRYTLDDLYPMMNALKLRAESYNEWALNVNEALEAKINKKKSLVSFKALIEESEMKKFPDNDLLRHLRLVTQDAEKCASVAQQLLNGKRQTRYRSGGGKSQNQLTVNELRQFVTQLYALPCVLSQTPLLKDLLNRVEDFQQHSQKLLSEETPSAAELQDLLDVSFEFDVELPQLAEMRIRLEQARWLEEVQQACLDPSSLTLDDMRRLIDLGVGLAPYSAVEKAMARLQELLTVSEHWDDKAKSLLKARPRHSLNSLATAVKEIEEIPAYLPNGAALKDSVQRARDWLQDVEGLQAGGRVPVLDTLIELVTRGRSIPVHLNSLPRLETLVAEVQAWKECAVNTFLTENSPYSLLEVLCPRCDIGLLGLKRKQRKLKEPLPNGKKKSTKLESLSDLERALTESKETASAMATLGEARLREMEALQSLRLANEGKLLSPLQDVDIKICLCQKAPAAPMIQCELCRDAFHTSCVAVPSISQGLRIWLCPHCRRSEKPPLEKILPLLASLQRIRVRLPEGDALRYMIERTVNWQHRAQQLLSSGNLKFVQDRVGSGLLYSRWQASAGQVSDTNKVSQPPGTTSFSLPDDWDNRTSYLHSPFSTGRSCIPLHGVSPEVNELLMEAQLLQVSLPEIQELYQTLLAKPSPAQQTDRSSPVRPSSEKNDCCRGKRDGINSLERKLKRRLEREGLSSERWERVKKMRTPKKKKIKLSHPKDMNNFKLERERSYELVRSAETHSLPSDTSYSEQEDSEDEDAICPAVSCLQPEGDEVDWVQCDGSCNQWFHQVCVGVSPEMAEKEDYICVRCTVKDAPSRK
#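 Coupled FDH/NAD⁺ fluorescence readout. KDM5BΔAP 200 nM final; compound titration, 10 min RT preincubation; substrate mix 12.5 µM H3K4me3, 25 µM 2-OG, 50 µM Fe(II), 100 µM ascorbate, 0.25 mM NAD⁺, 0.25 U/mL FDH; ΔRFU over 30 min.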
# IP6K1 inh: Primary qHTS assay for small molecule inhibitors of Inositol hexaphosphate kinase 1 (IP6K1) | Inositol hexakisphosphate kinase 1 (Homo sapiens), Q92551 | IP6K1 kinase, ADP-Glo luminescence, 2 h; active compounds read low | AID 1645851, 2021 | actives 0.81% (n = 140,000) | activity change, % (series mostly up to about 58 µM); in the data active = activity change below about -25%; note: % is set by controls: 0 for no effect and ±100 for the full control effect
#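 ADP-Glo luminescence measures ADP made by human IP6K1 during a 2 h RT reaction with ATP/IP6 (mix at 1.3 mM/130 uM); top library doses 57.5 and 19.1 uM final.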
# SNCA expr inh: Primary qHTS assay for inhibitors of alpha-synuclein gene (SNCA) expression | HEK-293 SNCA-luciferase knock-in, luminescence, 24 h | Potency, µM (highest dose often 57.2 µM), for the others: top-dose activity change, negative = inhibition, actives largely listed as inhibitors | actives 0.17% (n = 140,000) | AID 1671194, 2021;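 note: potency is the fitted concentration of half-maximal effect; plate controls were DMSO cells for no effect and cell-free wells for full effect; nearly all actives have a fitted effect of over 45% in size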
# SNCA viab count: GF-AFC viability counterscreen for inhibitors of alpha-synuclein gene (SNCA) expression | Potency, µM (series often up to 57.1 µM), for the others: at the highest dose activity change, negative = cytotoxicity, actives largely listed as cytotoxic | actives 0.12% (n = 150,000) | HEK-293-SNCA-luc viability, GF-AFC fluorescence, 24 h;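 note: potency is the fitted concentration of half-maximal effect; 0% = DMSO-treated cells and -100% = medium-only wells without cells; nearly all actives have a fitted effect of over 30% in size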
#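 Cytotoxicity counterscreen: after 24 h compound treatment of genome-edited SNCA-luciferase HEK-293 cells, live-cell protease substrate GF-AFC read by fluorescence after 30 min; activity scaled between DMSO (0%) and medium-only (-100%), curves Hill-fitted.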
# IP6K1 inh cnf: Confirmatory qHTS assay for small molecule inhibitors of Inositol hexaphosphate kinase 1 (IP6K1); Potency, µM (titrated, usually from 49 µM), without a hit: top-dose activity change, negative = inhibition, usual class: inhibitors; recombinant IP6K1 kinase, ADP-Glo luminescence, 2 h; shares compounds with IP6K1 inh; actives 13% (n = 1,200); note: potency is the fitted concentration of half-maximal effect; % is set by controls: 0 for no effect and ±100 for the full control effect; nearly all actives have a fitted effect of over 65% in size
# * marks the source's active call; other numbers are inactive results; i = inactive; ? = inconclusive; · = not tested or not shown; ! = not active in a repeat; [ ] = another dose, or the depositor's remark. Sampled rows, rich in hits. Any-hit rate of the full collection: about 3%. Unless noted, calls come from the whole dose curve; as a rule, active = well fitted curve in the direction sought with a large enough effect; inconclusive = small, poorly fitted or top-dose-only effect, or another doubt; inactive = no such curve, though single readings can be large; an effect the other way counts as inactive or inconclusive.
SMILES,KDM5B inh,IP6K1 inh,SNCA expr inh,SNCA viab count,IP6K1 inh cnf
CN(C)C[C@@H]1CN(C2CCOCC2)C[C@H]1NC(=O)Cc1ccsc1,?,9.2,?,3.0%,·
COc1cccc(N2CCN(C(=O)CCSCc3ccccc3F)CC2)c1,i,-29.0*,44.5%,2.6%,-13.0%
CC(=O)c1ccc(OC(=O)C23CC4CC(CC(Cl)(C4)C2)C3)cc1,i,·,·,·,·
COc1ccc(N2C(=O)CSC23C(=O)N(C)c2ccccc23)cc1Cl (stereo not drawn),?,-26.3*,-14.1%,-0.8%,-18.5%
CN1CCN(c2cc(=O)c3ccnc(N4CCN(c5ccccn5)CC4)c3o2)CC1,i,-26.4*,-12.4%[87.6 µM],-2.0%[87.6 µM],-26.9%
Cc1cc(Nc2ncc3cc(-c4c(Cl)cccc4Cl)c(=O)n(C)c3n2)ccc1F,·,6.1,·,-19.3%,·
CC(C)c1ccc(-c2cc(=O)c3ccccc3o2)cc1,·,-77.9*,·,-9.3%,3.26µM*
O=C(O)Cn1nnc(-c2ccc(OCc3cccc(C(F)(F)F)c3)cc2)n1,?,-29.8*,6.0%,0.5%,?
Cc1cc(=O)n2[nH]c(NCc3ccccc3)nc2n1,i,·,·,·,·
N#Cc1ccc(CN2CCC3(CC(=O)Nc4ccccc4N3)C2)cc1 (stereo not drawn),i,13.2,10.7%,-2.5%,·
COCCNC(=O)c1cc(C2CC2)nc2c1c(C1CCNCC1)nn2C,?,-9.7,-6.3%,3.7%,·
O=C(NC1CCCCC1)c1ccc2nnc(-c3ccc(F)cc3)n2c1,·,6.0,33.3%,-1.5%,·
COc1ccc(NC(=O)Cc2csc(COc3cccc(C)c3)n2)cc1OC,?,-27.1*,3.4%,-2.3%,33.7%
CCCCN(Cc1ccccc1)c1ccc(NS(=O)(=O)c2ccc(C)c(C)c2)cc1C(=O)O,i,·,·,·,·
CN1CCN(CCCN2C(=O)c3ccccc3C2C(=O)NC2CCCCC2)CC1 (stereo not drawn),i,·,·,·,·
C/C(=N/Nc1ccc(S(N)(=O)=O)cc1[N+](=O)[O-])c1cccc(C(F)(F)F)c1,i,·,·,·,·
COc1cccc(CCC(=O)N2C[C@@H]3CC[C@H](C2)N(CC2CCC2)C3=O)c1,i,-30.9*,14.2%,6.3%,-11.3%
Cc1ccc(CCNC(=O)c2cc3c(N4CCCC4)nc(C)cn3n2)cc1,i,-6.7,-2.0%,-3.2%,·
O=C(O)c1ccc(-c2nc3ccncc3[nH]2)cc1,?,0.3,?,?,·
CCN1CC(c2ccccc2)CC2(CCN(C(=O)COC)CC2)C1 (stereo not drawn),i,-27.5*,4.7%,-8.5%,-12.2%
COc1ccc(-n2c(=O)c3c4c(sc3n(Cc3cc(=O)n5c(C)cccc5n3)c2=O)CCC4)c(OC)c1,?,-39.2*,-9.4%,?,-9.6%
CCOc1ccc(Cn2c(CNS(=O)(=O)c3ccc(Cl)s3)nc3cccnc32)cc1,?,-28.1*,?,0.6%,?
COc1cccc(-c2cnc3[nH]cc(CC(=O)NCc4cccnc4)c3c2)c1,?,-27.2*,3.6%[87.6 µM],-0.2%[87.6 µM],?
CCC(Sc1nc2nccnc2c(=O)n1CCc1ccccc1)C(=O)Nc1cccc(OC)c1 (stereo not drawn),i,·,·,·,·
COCc1nc2nc(-c3ccccc3)c(-c3cccc([S+](C)(=O)[O-])c3)cc2n1C,?,8.6,48.0%[87.6 µM],4.5%[87.6 µM],·
SMILES,KDM5B inh,IP6K1 inh,SNCA expr inh,SNCA viab count,IP6K1 inh cnf
Cc1ccc(C(=O)Nc2ccc3oc(-c4cccnc4)nc3c2)c(Cl)c1,?,-29.8*,19.7%,-0.9%,?
CC(=O)Nc1ccc2oc(-c3ccc(C(C)C)cc3)cc(=O)c2c1,i,·,·,·,·
CCS(=O)(=O)N1CC(=O)N(c2ccc(Cl)cc2)C(C)(C(=O)NC2CCCCCC2)C1 (stereo not drawn),i,-33.8*,20.1%,-20.6%,3.0%
CN1CC[C@@H](c2c(O)cc(O)c3c(=O)cc(-c4ccccc4Cl)oc23)[C@@H](O)C1,·,·,0.215µM*,?,?
O=C(NCc1nnc2cc(-c3nc(C4CC4)no3)ccn12)c1ccccc1,i,12.0,-24.1%,5.9%,·
O=Nc1c(-c2c(O)[nH]c3ccccc23)[nH]c2ccccc12,·,·,89.1%,?,1.1%
O=C1CO[C@H]2CN(c3nccc(C(F)(F)F)n3)C[C@H]2N1Cc1ccc(F)cc1,i,-2.9,24.2%[87.6 µM],-2.2%[87.6 µM],·
COc1cccc(N2CCN(C(=O)CCC[C@H]3NC[C@@H]4C[C@H]3CN(Cc3ccccc3)C4)CC2)c1,25.1µM*,-26.0*,-8.6%,2.6%,0.9%
COC(=O)c1ccc(C(=O)NCc2ccc(OC)cc2)cc1,i,·,·,·,·
O=C(Cc1c[nH]c2ncc(-c3cccc(Cl)c3)cc12)NCc1cccnc1,?,-27.3*,0.9%[87.6 µM],-13.8%[87.6 µM],?
O=C(NCc1ccco1)c1cc(-c2ccccc2F)cc2c1OCCN2Cc1cccnc1,28.2µM*,-29.9*,-1.9%,?,?
CN(C)CC(=O)N1CCC2(C1)CN(C)c1ccc(C(=O)Nc3ccccc3)cc12 (stereo not drawn),?,17.7,4.0%[87.6 µM],3.5%[87.6 µM],·
COC[C@@H]1CN(Cc2cccc(C#N)c2)C[C@H]1c1ccccn1,i,7.8,?,-1.3%,·
CCN1CC(CN(C)Cc2nnc(C)o2)Oc2ccccc21 (stereo not drawn),i,·,·,·,·
O=C(NCCOc1ccccc1)c1cc2ccccc2oc1=O,i,·,·,·,·
O=C(CCc1ccccc1)N1CCC2(CC1)CC(N(Cc1ccccc1)C1CC1)CCO2 (stereo not drawn),i,-27.3*,-9.3%,1.6%,-14.3%
Cc1ccc(C(=O)NCc2nnc3cc(-c4nc(C5CC5)no4)ccn23)cc1F,?,-2.9,?,?,·
COc1ccc(CN2CCN(c3cc(N(C)C)ncn3)CC2CCO)c(C)c1C (stereo not drawn),?,-35.3*,21.3%,-1.5%,-9.4%
O=C(NC1CCCC1)N1CCN(c2nccc(Nc3ccccc3Cl)n2)CC1,·,17.5,-22.4%,5.0%,·
COc1ccc(Nc2ccnc(N3CCN(C(=O)c4ccc(C)cc4)CC3)n2)cc1,·,14.9,-25.9%,?,·
COc1ccccc1-c1nc(C(=O)NCc2cccs2)n2ccccc12,?,36.1,41.9%,-6.5%,·
COc1cccc(N2C(=O)NC(=NC3CCCCC3)C23CCCN(CC2CCCCC2)C3)c1 (stereo not drawn),?,-25.6*,?,?,?
CC(C)CN(C(=O)CN(C)C(=O)Cc1cccc2ccccc12)c1c(N)n(CC(C)C)c(=O)[nH]c1=O,i,·,·,·,·
CN(C)CC(=O)N1Cc2ccccc2CC2(CCN(CC3CCNCC3)C2)C1 (stereo not drawn),i,-26.8*,-5.0%,0.6%,?

# Screening results from PubChem BioAssay.
